# Assay results as given in publication PMC7862700, “An all-to-all approach to the identification of sequence-specific readers for epigenetic DNA modifications on cytosine”.
# Key:
# Assay in all cases: DAPPL (digital affinity profiling via proximity ligation, sequencing); 10 mM Tris-HCl pH 7.5, 50 mM NaCl, 1 mM DTT, 4% glycerol, room temperature, 30 min; GST-TFs on glutathione beads, 16-mer random dsDNA library, 0.1% formaldehyde crosslink after washing; high values mean tight binding
# FLI1 = target: T1, FLI1 (Homo sapiens, UniProt Q01543 1-452); settings: protein: recombinant; tags: N-terminal GST; dsDNA, one strand shown
# T1 sequence: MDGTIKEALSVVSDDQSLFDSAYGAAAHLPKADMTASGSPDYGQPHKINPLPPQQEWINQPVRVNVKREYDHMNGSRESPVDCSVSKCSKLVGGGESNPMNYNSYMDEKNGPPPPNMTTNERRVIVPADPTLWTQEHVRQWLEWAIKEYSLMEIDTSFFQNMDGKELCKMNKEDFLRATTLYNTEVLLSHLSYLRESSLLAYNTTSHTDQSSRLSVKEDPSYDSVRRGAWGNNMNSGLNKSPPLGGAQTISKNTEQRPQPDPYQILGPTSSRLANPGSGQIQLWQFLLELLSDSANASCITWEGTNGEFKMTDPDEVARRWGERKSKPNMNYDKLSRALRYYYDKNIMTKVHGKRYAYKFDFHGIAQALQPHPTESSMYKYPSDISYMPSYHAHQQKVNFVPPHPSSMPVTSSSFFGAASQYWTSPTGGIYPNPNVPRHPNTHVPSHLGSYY
# Method in brief: (§1)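 Human transcription factors fused to GST were expressed in yeast, captured on glutathione beads, given DNA barcodes and pooled with a GST-only negative control. Pools were incubated with 200 nmole of a 16-mer random double-stranded DNA library in Tris/NaCl/DTT/glycerol buffer at room temperature for 30 min. They were then washed, crosslinked with 0.1% formaldehyde, proximity-ligated (BsaI/T4 ligase, 1 h, 37 °C), PCR-amplified and sequenced on an Illumina NextSeq500. Binding signal is each 6-mer's read frequency for a factor divided by its frequency for the GST control.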
# ELK1 = target: T2, ELK1 (Homo sapiens, UniProt P19419 1-428); settings: protein: recombinant; tags: N-terminal GST; dsDNA, one strand shown
# T2 sequence: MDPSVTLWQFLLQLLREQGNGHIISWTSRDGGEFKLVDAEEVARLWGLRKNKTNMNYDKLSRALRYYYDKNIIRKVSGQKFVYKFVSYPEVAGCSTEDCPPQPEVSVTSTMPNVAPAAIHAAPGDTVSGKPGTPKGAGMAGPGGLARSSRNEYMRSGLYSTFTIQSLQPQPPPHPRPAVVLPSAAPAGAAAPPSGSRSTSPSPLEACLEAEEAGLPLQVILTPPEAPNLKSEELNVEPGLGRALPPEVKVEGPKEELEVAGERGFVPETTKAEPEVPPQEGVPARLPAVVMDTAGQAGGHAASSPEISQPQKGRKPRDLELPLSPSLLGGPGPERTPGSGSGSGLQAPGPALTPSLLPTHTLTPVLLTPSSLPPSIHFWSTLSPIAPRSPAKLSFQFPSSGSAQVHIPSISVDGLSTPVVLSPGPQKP
# Method in brief: as §1
# GABPA = target: T3, GABPA (Homo sapiens, UniProt Q06546 1-454); settings: protein: recombinant; tags: N-terminal GST; dsDNA, one strand shown
# T3 sequence: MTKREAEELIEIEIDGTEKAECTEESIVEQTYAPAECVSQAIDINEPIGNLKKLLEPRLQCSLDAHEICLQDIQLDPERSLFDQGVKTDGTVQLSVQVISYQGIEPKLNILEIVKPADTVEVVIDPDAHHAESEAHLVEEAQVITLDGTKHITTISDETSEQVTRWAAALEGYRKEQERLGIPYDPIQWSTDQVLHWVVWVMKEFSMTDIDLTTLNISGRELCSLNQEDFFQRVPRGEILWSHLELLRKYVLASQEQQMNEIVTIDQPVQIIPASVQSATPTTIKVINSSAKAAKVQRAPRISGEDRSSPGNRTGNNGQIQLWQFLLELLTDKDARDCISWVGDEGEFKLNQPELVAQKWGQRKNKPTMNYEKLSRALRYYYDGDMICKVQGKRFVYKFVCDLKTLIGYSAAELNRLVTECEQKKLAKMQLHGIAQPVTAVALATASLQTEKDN
# Method in brief: as §1
# ERG = target: T4, ERG (Homo sapiens, UniProt P11308 1-479); settings: protein: recombinant; tags: N-terminal GST; dsDNA, one strand shown
# T4 sequence: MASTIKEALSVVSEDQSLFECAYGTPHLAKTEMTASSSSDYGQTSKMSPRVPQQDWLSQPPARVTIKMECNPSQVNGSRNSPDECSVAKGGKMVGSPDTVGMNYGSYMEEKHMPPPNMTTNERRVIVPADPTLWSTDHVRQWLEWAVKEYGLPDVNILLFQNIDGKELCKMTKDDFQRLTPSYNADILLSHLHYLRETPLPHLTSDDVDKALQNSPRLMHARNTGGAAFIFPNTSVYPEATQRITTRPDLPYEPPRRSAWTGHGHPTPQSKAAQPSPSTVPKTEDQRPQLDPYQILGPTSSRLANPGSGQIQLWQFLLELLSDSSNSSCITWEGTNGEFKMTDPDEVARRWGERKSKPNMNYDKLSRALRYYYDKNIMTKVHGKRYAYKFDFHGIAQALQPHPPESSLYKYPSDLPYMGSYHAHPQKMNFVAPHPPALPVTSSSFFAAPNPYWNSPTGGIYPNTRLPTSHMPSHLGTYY
# Method in brief: as §1
# ELF1 = ELF1 (Homo sapiens, UniProt P32519 1-619); settings: protein: recombinant; tags: N-terminal GST; dsDNA, one strand shown
# Chain of ELF1 (P32519 whole entry): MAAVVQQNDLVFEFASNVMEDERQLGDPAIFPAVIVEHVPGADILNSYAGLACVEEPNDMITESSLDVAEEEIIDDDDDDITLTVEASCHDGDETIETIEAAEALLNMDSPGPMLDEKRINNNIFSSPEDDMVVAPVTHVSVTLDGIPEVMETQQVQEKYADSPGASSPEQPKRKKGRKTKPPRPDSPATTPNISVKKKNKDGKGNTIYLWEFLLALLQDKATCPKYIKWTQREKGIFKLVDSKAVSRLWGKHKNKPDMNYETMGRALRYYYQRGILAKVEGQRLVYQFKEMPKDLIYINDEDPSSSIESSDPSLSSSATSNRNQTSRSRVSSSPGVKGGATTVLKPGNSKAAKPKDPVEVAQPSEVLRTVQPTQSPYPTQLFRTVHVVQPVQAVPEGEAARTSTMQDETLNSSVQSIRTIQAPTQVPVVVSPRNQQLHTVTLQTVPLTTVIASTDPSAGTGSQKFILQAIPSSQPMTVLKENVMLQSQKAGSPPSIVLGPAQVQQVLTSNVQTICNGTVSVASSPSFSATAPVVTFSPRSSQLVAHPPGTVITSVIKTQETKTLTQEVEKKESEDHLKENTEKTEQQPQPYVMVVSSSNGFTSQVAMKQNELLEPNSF
# Method in brief: as §1
# EHF = target: T5, EHF (Homo sapiens, UniProt Q9NZC4 1-300); settings: protein: recombinant; tags: N-terminal GST; dsDNA, one strand shown
# T5 sequence: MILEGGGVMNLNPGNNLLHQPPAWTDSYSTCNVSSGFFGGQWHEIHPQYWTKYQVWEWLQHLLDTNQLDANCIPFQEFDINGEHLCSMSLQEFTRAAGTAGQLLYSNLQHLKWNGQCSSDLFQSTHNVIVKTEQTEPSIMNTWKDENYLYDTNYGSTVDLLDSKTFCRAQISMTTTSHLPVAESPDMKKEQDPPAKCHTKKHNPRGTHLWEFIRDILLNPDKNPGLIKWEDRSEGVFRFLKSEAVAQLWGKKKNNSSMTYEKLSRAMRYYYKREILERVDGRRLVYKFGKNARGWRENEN
# Method in brief: as §1
# SPI1 = SPI1 (Homo sapiens, UniProt P17947 1-270); settings: protein: recombinant; tags: N-terminal GST; dsDNA, one strand shown
# Method in brief: as §1
# SPIB = SPIB (Homo sapiens, UniProt Q01892 1-262); settings: protein: recombinant; tags: N-terminal GST; dsDNA, one strand shown
# Chain of SPIB (Q01892 whole entry): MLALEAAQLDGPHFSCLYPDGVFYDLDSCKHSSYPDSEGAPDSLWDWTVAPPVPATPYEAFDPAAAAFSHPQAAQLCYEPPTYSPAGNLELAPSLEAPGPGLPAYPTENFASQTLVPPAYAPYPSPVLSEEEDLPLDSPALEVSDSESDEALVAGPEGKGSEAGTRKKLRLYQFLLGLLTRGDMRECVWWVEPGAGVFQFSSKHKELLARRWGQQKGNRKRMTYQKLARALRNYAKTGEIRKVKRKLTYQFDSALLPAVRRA
# Method in brief: as §1
# ELK3 = target: T6, ELK3 (Homo sapiens, UniProt P41970 1-407); settings: protein: recombinant; tags: N-terminal GST; dsDNA, one strand shown
# T6 sequence: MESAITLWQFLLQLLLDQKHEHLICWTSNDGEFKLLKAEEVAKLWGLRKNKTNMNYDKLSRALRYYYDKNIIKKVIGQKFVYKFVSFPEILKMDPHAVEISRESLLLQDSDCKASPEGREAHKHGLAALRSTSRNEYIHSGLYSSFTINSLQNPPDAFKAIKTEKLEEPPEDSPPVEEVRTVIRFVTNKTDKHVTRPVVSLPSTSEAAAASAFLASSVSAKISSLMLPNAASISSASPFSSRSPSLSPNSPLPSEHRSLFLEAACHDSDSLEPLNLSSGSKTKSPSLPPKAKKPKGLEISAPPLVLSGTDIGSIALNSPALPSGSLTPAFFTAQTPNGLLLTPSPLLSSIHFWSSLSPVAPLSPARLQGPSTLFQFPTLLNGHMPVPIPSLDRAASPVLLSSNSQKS
# Method in brief: as §1
# FEV = target: T7, FEV (Homo sapiens, UniProt Q99581 1-238); settings: protein: recombinant; tags: N-terminal GST; dsDNA, one strand shown
# T7 sequence: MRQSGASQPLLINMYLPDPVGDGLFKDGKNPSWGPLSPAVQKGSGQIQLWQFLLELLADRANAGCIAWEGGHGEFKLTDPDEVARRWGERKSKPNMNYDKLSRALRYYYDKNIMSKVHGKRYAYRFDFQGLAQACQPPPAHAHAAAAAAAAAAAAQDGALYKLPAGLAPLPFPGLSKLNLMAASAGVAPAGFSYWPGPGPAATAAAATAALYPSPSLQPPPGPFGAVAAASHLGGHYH
# Method in brief: as §1
# ETV5 = ETV5 (Homo sapiens, UniProt P41161 1-510); settings: protein: recombinant; tags: N-terminal GST; dsDNA, one strand shown
# Chain of ETV5 (P41161 whole entry): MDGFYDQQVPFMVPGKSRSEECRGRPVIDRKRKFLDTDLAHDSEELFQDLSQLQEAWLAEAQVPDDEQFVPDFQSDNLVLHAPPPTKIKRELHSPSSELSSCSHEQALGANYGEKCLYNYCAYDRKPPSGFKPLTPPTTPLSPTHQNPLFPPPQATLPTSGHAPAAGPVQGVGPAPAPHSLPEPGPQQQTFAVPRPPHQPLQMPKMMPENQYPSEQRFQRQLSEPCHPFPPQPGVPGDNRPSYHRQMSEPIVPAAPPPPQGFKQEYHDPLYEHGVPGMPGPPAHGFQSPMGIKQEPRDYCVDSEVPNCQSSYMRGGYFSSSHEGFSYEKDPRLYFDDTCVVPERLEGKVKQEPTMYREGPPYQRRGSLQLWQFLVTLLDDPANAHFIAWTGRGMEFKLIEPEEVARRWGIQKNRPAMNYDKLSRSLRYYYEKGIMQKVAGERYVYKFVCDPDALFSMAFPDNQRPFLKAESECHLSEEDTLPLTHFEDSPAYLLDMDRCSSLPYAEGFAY
# Method in brief: as §1
# HSF1 = HSF1 (Homo sapiens, UniProt Q00613 1-529); settings: protein: recombinant; tags: N-terminal GST; chain copies: 3; dsDNA, one strand shown
# Chain of HSF1 (Q00613 whole entry): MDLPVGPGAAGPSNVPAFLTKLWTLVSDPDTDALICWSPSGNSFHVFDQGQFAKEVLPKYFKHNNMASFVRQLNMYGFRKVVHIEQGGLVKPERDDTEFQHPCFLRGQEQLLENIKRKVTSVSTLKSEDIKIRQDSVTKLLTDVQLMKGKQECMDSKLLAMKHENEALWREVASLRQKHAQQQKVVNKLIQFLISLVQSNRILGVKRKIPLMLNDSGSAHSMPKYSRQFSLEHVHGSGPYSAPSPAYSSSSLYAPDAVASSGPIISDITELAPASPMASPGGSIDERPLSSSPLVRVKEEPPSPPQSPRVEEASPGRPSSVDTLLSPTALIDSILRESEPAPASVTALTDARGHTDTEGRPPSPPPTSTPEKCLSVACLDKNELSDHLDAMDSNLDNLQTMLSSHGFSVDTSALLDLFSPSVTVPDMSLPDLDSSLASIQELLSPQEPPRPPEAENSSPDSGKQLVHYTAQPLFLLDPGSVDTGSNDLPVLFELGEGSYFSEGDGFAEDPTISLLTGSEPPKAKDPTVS
# Method in brief: as §1
# SPIC = target: T8, SPIC (Homo sapiens, UniProt Q8N5J4 1-248); settings: protein: recombinant; tags: N-terminal GST; dsDNA, one strand shown
# T8 sequence: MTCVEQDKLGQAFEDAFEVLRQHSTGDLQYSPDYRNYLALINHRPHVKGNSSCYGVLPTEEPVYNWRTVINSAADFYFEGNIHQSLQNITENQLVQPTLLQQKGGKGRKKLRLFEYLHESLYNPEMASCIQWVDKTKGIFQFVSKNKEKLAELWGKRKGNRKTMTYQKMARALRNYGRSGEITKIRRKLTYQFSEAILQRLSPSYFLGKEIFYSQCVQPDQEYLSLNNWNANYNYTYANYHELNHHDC
# Method in brief: as §1
# ELF4 = ELF4 (Homo sapiens, UniProt Q99607 1-663); settings: protein: recombinant; tags: N-terminal GST; dsDNA, one strand shown
# Chain of ELF4 (Q99607 whole entry): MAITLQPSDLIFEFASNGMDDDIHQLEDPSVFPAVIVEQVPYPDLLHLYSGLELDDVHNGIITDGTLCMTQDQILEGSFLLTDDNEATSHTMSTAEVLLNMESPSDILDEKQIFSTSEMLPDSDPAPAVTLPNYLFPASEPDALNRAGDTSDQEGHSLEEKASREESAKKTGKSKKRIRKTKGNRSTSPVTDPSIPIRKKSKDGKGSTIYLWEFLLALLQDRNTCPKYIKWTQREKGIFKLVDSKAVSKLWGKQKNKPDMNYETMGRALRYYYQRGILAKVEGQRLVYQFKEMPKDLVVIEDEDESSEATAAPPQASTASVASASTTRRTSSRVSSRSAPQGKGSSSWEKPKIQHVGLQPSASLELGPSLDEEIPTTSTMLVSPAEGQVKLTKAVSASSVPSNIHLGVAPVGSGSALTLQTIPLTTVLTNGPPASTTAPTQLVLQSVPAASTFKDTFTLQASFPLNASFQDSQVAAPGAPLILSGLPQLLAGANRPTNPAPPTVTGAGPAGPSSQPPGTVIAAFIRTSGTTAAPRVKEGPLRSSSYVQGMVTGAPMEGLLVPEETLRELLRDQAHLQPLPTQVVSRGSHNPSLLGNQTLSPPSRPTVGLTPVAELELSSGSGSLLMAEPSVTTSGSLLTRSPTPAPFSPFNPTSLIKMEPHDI
# Method in brief: as §1
# ELK4 = target: T9, ELK4 (Homo sapiens, UniProt P28324-2 1-405); settings: protein: recombinant; tags: N-terminal GST; dsDNA, one strand shown
# T9 sequence: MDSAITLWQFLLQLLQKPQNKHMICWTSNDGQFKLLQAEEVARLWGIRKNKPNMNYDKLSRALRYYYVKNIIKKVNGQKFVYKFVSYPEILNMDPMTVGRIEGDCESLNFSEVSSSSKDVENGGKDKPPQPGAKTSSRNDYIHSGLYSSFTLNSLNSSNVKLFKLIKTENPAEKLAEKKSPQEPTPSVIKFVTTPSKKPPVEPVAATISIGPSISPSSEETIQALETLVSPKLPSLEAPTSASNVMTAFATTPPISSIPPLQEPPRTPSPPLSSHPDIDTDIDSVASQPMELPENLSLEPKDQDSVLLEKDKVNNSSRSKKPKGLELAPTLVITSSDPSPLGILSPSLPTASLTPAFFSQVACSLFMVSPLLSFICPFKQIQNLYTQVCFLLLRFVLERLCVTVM
# Method in brief: as §1
# ETV2 = target: T10, ETV2 (Homo sapiens, UniProt O00321 1-342); settings: protein: recombinant; tags: N-terminal GST; dsDNA, one strand shown
# T10 sequence: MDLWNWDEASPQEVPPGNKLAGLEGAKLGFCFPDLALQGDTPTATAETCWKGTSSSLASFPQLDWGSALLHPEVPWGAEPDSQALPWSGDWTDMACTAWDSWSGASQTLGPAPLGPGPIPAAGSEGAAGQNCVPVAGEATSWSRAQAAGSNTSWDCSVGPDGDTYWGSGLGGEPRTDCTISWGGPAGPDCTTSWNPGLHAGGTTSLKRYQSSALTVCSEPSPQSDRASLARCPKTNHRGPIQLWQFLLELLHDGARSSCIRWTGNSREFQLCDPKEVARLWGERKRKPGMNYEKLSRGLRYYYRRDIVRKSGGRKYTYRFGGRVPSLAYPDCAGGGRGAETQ
# Method in brief: as §1
# ELF3 = target: T11, ELF3 (Homo sapiens, UniProt P78545 1-371); settings: protein: recombinant; tags: N-terminal GST; dsDNA, one strand shown
# T11 sequence: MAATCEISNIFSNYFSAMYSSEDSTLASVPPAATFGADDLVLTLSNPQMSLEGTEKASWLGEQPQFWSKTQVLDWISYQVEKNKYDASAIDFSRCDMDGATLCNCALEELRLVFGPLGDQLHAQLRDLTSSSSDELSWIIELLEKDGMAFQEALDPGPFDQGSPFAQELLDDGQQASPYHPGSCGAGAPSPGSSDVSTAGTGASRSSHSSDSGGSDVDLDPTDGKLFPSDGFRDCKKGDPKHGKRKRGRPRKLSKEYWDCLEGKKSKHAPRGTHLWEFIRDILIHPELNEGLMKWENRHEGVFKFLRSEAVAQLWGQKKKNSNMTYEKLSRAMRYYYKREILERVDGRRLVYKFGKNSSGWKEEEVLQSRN
# Method in brief: as §1
# CRX = CRX (Homo sapiens, UniProt O43186 1-299); settings: protein: recombinant; tags: N-terminal GST; dsDNA, one strand shown
# Chain of CRX (O43186 whole entry): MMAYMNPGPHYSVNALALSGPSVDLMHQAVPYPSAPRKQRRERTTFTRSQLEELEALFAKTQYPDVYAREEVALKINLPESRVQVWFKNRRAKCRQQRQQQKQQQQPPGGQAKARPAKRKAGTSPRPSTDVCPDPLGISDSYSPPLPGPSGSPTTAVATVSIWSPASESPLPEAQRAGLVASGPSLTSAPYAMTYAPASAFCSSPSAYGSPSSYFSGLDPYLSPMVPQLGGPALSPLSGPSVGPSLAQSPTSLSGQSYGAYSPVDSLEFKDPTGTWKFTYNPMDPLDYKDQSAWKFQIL
# Method in brief: as §1
# ETV1 = ETV1 (Homo sapiens, UniProt P50549 1-477); settings: protein: recombinant; tags: N-terminal GST; dsDNA, one strand shown
# Chain of ETV1 (P50549 whole entry): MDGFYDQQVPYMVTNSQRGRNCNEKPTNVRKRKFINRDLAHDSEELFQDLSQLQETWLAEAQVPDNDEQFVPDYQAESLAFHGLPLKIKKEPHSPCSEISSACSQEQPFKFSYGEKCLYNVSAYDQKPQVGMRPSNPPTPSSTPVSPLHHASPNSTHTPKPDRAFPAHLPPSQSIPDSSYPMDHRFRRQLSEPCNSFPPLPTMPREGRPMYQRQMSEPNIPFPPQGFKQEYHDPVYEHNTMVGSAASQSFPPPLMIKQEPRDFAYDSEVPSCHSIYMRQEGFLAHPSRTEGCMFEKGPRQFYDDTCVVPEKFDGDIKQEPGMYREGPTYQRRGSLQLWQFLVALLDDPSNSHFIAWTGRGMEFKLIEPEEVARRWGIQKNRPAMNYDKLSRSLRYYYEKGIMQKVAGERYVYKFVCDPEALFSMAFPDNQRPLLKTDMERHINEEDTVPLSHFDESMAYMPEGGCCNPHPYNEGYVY
# Method in brief: as §1
sequence,measurement,setting,value
TTAAAG,binding signal,FLI1,"1.17 fold enrichment (6-mer frequency, TF over GST control)"
same,binding signal,ELK1,"1.11 fold enrichment (6-mer frequency, TF over GST control)"
same,binding signal,GABPA,"1.26 fold enrichment (6-mer frequency, TF over GST control)"
same,binding signal,ERG,"1.1 fold enrichment (6-mer frequency, TF over GST control)"
same,binding signal,ELF1,"1.19 fold enrichment (6-mer frequency, TF over GST control)"
same,binding signal,EHF,"1.18 fold enrichment (6-mer frequency, TF over GST control)"
same,binding signal,SPI1,"1.12 fold enrichment (6-mer frequency, TF over GST control)"
same,binding signal,SPIB,"1.19 fold enrichment (6-mer frequency, TF over GST control)"
same,binding signal,ELK3,"1.09 fold enrichment (6-mer frequency, TF over GST control)"
same,binding signal,FEV,"1.17 fold enrichment (6-mer frequency, TF over GST control)"
same,binding signal,ETV5,"1.15 fold enrichment (6-mer frequency, TF over GST control)"
same,binding signal,HSF1,"1.85 fold enrichment (6-mer frequency, TF over GST control)"
same,binding signal,SPIC,"1.17 fold enrichment (6-mer frequency, TF over GST control)"
same,binding signal,ELF4,"1.15 fold enrichment (6-mer frequency, TF over GST control)"
same,binding signal,ELK4,"1.18 fold enrichment (6-mer frequency, TF over GST control)"
same,binding signal,ETV2,"1.12 fold enrichment (6-mer frequency, TF over GST control)"
same,binding signal,ELF3,"1.26 fold enrichment (6-mer frequency, TF over GST control)"
same,binding signal,CRX,"2.66 fold enrichment (6-mer frequency, TF over GST control)"
same,binding signal,ETV1,"1.15 fold enrichment (6-mer frequency, TF over GST control)"
